# Laboratory results as given in ChEMBL document CHEMBL1157539, “Thousands of chemical starting points for antimalarial lead identification” (Nature, 2010).
# Test system: Plasmodium falciparum
# Assay: GSK_TCMDC: Inhibition of Plasmodium falciparum Dd2 in whole red blood cells, using parasite LDH activity as an index of growth. Test compounds present at 2uM
# Type: functional
row,Structure (SMILES),Inhibition
1,CCCC(C)Nc1nc(C)cc(N[C@@H](CC(C)C)C(=O)NCCc2ccccc2)n1.O=C(O)C(F)(F)F (some centres not stated),51%
2,Cc1c(CNCCCNc2cc(=O)c3ccccc3[nH]2)sc(C(F)=C(F)F)c1Br.Cl,18%
3,COC(=O)CCn1c(C2CCN(CC3CCC(NC(=O)/C=C/c4ccc(Cl)c(Cl)c4)CC3)CC2)nc2ccccc21 (configuration not stated),10%
4,COc1cccc2cc(C(=O)N[C@@H](CC(C)C)C(=O)N[C@H](C=NN3CCOC3=O)Cc3ccccc3)oc12,70%
5,COc1ccc(CN2C(=S)N(Cc3ccccc3)C(=O)C2CC(=O)Nc2ccccc2)cc1OC (configuration not stated),73%
6,CC(C)COc1ccc(Cl)cc1Cc1ccc(-c2nc3ccc(C(F)(F)F)cc3[nH]2)o1,51%
7,CNC(=O)c1cnc(Nc2ccc(N3CCOCC3)cc2)nc1Nc1cccc(O)c1.O=C(O)C(F)(F)F,78%
8,Cc1nc(-c2ccc(-c3ccc(C(=O)Nc4ccc(I)c(OCCN5CCCC5)c4)cc3)c(C)c2)no1.Cl,35%
9,COc1ccc(CCNCCCCCCNCCc2ccc(-c3ccccc3)cc2)cc1OC.Cl,35%
10,O=C(NCCCCN1CCC(c2ccc3c(c2OCCCO)CCCC3)CC1)c1ccc(-c2ccc(C(F)(F)F)cc2)cc1,53%
11,CN(C)CC(O)C(c1ccccc1)c1ccc(Cl)cc1.O=C(O)CCC(=O)O (configuration not stated),4%
12,CN1CCCN(Cc2cccc(-c3cccc(NC(=O)c4ccc(C#N)cc4)c3)c2)CC1.O=C(O)C(F)(F)F,4%
13,COc1cc2c(cc1OC)-c1cc(=Nc3c(C)cc(C)cc3C)n(C)c(=O)n1CC2.Cl,29%
14,O=C(Nc1cc(C(F)(F)F)ccc1Cl)c1ccc(Cn2cc(Br)cn2)cc1,67%
15,CC(C)(C)c1nn(-c2ccccc2)c2[nH]c(=O)c(CNC3CCCCC3)cc12,76%
16,COc1ccc2nc3cc(Cl)ccc3c(Nc3ccc(O)c(CNC(C)C)c3)c2c1,100%
17,CC[C@H](C)CNC(=O)c1cncc(-c2cccc(CNC3Cc4ccccc4C3)c2)c1.O=C(O)C(F)(F)F,76%
18,COc1ccc(CCN(C)CCCCc2ccc(NC(=O)c3cccc4c(=O)c5cc(F)ccc5sc34)cc2)cc1OC,49%
19,Cc1ccc(Oc2ccc(CNc3nc(Nc4cccc(F)c4)nc(Nc4cccc(F)c4)n3)cc2)cc1,0%

row,Structure (SMILES),Inhibition
1,CN(C)CCN(C)Cc1cccc(-c2ccc3c(Nc4ccc(F)cc4Cl)ccnc3c2)c1,100%
2,CCCC(=O)NC(c1ccc(C)cc1)c1ccc2cccnc2c1O (configuration not stated),45%
3,Cc1cc(N)c2cc(NC(=O)c3cccc(C(=O)Nc4ccc5nc(C)cc(N)c5c4)c3)ccc2n1.Cl,92%
4,Cl.O=c1cc(NCCCNCc2scc(I)c2I)[nH]c2ccccc12,73%
5,O=C(Nc1cccc(CN2CCN(Cc3cccc(O)c3)CC2)c1)c1cc2ccccc2s1.O=C(O)C(F)(F)F,54%
6,CC(C)(C)c1ccc(NC(=O)c2cccc(CN3CCCN(Cc4ccsc4)CC3)c2)cc1.O=C(O)C(F)(F)F,3%
7,CN(C)c1ccc(N2C(N)=NC(N)=NC23CCCC3)cc1.Cl,0%
8,Cc1cccc(C)c1CNc1ccnc2cc(Br)ccc12.Cl,99%
9,CS(=O)(=O)CCNCc1cccc(-c2cc3c(Nc4ccc(OCc5ccccc5)cc4)ncnc3cn2)c1.Cl,26%
10,NC1=NC(Cc2ccccc2)(c2ccncc2)C(=O)N1CCCc1ccccc1 (configuration not stated),1%
11,CO/N=C(\C)c1ccc2c(c1)CCN(CCC1CCC(NC(=O)/C=C/c3ccc(F)cc3)CC1)CC2.Cl (configuration not stated),15%
12,Cc1ccc(-n2cc(CNCCCn3ccnc3)c(-c3cccc(C)c3)n2)cc1,36%
13,COc1ccc(CN(C)CCOc2ccc(NC(=O)c3cccc4c(=O)cc(-c5ccccc5)[nH]c34)cc2)cc1OC,44%
14,O=C(/C=C/c1ccc(Cl)c(Cl)c1)NCCCCCCN1CCCN(C(=O)Nc2ccc(Cl)c(C(F)(F)F)c2)CC1,24%
15,CC(=O)Nc1cccc(Nc2nccc(Nc3ccc(Oc4ccccc4)cc3)n2)c1.Cl,99%
16,O=C(C1CC1c1ccccc1)N(Cc1ccc(-c2ccc(CNCCc3ccccc3)cc2)cc1)C1CCNCC1.O=C(O)C(F)(F)F (configuration not stated),39%
17,c1ccc(-c2[nH]c3ccccc3c2CN2CCC(N3CCCCC3)CC2)nc1,82%
18,Cl.O=C(NCCCCN1CCC(c2ccc3c(c2OCCO)CCCC3)CC1)c1ccc2oc(-c3ccc(C(F)(F)F)cc3)cc2c1,56%
